Assay results published in PubChem BioAssay (NCATS).
Records with an inconclusive call do not appear. Calls of active or inactive are those of the source. The call rests on the fitted dose curve; in most records, active means well fitted curve in the direction sought with a large enough effect; inconclusive means small, poorly fitted or top-dose-only effect, or another doubt; inactive means no such curve, though single readings can be large; an effect the other way counts as inactive or inconclusive.

What was measured:
CAOV3 = assay: Primary qHTS to identify gynecologic anti-cancer compounds using libraries of approved drugs and bioactive compounds (AID 1345084); conditions: Gynecologic cancer cell panel viability, ATPlite luminescence, 48 h; series mostly up to 57.5 µM; further: nearly all actives have a fitted effect of over 55% in size
Outline: (§1)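 Cytotoxicity screen measuring ATP content by luciferase luminescence. Each compound is applied at five concentrations for 48 h at 37 C with 5% CO2.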

CASKI = assay: as above; conditions: Gynecologic cancer cell panel viability, ATPlite luminescence, 48 h; series mostly up to 57.5 µM
Outline: as §1

Es-2 = assay: as above; conditions: Gynecologic cancer cell panel viability, ATPlite luminescence, 48 h; series mostly up to 57.5 µM
Outline: as §1

HeLa = assay: as above; conditions: Gynecologic cancer cell panel viability, ATPlite luminescence, 48 h; series mostly up to 57.5 µM
Outline: as §1

Hek293T = assay: as above; conditions: Gynecologic cancer cell panel viability, ATPlite luminescence, 48 h, control line for the selectivity index; series mostly up to 57.5 µM
Outline: as §1

JEG-3 = assay: as above; conditions: Gynecologic cancer cell panel viability, ATPlite luminescence, 48 h; series mostly up to 57.5 µM
Outline: as §1

OV90 = assay: as above; conditions: Gynecologic cancer cell panel viability, ATPlite luminescence, 48 h; series mostly up to 57.5 µM
Outline: as §1

PA-1 = assay: as above; conditions: Gynecologic cancer cell panel viability, ATPlite luminescence, 48 h; series mostly up to 57.5 µM
Outline: as §1

SKOV3 = assay: as above; conditions: Gynecologic cancer cell panel viability, ATPlite luminescence, 48 h; series mostly up to 57.5 µM
Outline: as §1

Tov-21-G = assay: as above; conditions: Gynecologic cancer cell panel viability, ATPlite luminescence, 48 h; series mostly up to 57.5 µM
Outline: as §1

Tov112D = assay: as above; conditions: Gynecologic cancer cell panel viability, ATPlite luminescence, 48 h; series mostly up to 57.5 µM
Outline: as §1

[1] = Drug repurposing screens with cells derived from glioblastoma tumor samples (AID 1345199); conditions: GBM patient neurospheres viability, ATP luminescence, 48 h; further: nearly all actives have a fitted effect of over 40% in size
Outline: (§2)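 Primary testing used CD133+ neurospheres from four GBM patients, seven concentrations, 48 h exposure and ATP-based viability; confirmation added three slower-growing patient lines.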

astro = assay: as above; conditions: viability, ATP luminescence, 48 h; series mostly up to 45.9 µM
Outline: as §2

[2] = at 45.9 µM (top of the series), tumour line B
[3] = at 45.9 µM (top of the series), tumour line D
[4] = at 46 µM (top of the series), tumour line A
[5] = at 46.1 µM (top of the series), tumour line C
On the % scale 0 is the no-effect control and ±100 the full control effect.

OC[C@H]1O[C@@H](OCCc2ccc(O)cc2)[C@H](O)[C@@H](O)[C@@H]1O
inactive: Potency (CAOV3) | Potency (CASKI) | Potency (Es-2) | Potency (HeLa) | Potency (Hek293T) | Potency (JEG-3) | Potency (OV90) | Potency (PA-1) | Potency (SKOV3) | Potency (Tov-21-G) | Potency (Tov112D) | activity, negative = cell killing [1, 2] -17.4% | activity, negative = cell killing [1, 3] 11.3% | activity, negative = cell killing [1, 4] -5.89% | activity, negative = cell killing [1, 5] 4.11% | Potency (astro)

CC(=O)NCCCCn1c2c(c3ccccc31)C(=O)NCC2
inactive: Potency (CAOV3) | Potency (CASKI) | Potency (Es-2) | Potency (HeLa) | Potency (Hek293T) | Potency (JEG-3) | Potency (OV90) | Potency (PA-1) | Potency (Tov-21-G) | Potency (Tov112D)

O=C(O)C[C@H]1CCC(=O)[C@@H]1C/C=C\CCOC1OC(CO)C(O)C(O)C1O (stereo partly specified)
inactive: Potency (CAOV3) | Potency (CASKI) | Potency (Es-2) | Potency (HeLa) | Potency (Hek293T) | Potency (JEG-3) | Potency (OV90) | Potency (PA-1) | Potency (Tov-21-G) | Potency (Tov112D)

CN1Cc2c(N)cccc2C(c2ccccc2)C1 (stereo unspecified)
inactive: Potency (CAOV3) | Potency (CASKI) | Potency (Es-2) | Potency (HeLa) | Potency (Hek293T) | Potency (JEG-3) | Potency (OV90) | Potency (PA-1) | Potency (SKOV3) | Potency (Tov-21-G) | Potency (Tov112D) | activity, negative = cell killing [1, 2] -10.9% | activity, negative = cell killing [1, 3] -22.4% | activity, negative = cell killing [1, 4] -25.6% | activity, negative = cell killing [1, 5] -16.4% | Potency (astro)

C=C1[C@@H]2[C@H]3OC(=O)C(=C)[C@@H]3CC[C@@](C)(O)[C@@H]2C[C@@H]1O[C@@H]1O[C@H](CO)[C@@H](O)[C@H](O)[C@H]1O
inactive: Potency (CAOV3) | Potency (CASKI) | Potency (Es-2) | Potency (HeLa) | Potency (Hek293T) | Potency (JEG-3) | Potency (OV90) | Potency (PA-1) | Potency (SKOV3) | Potency (Tov-21-G) | Potency (Tov112D)

O=S(=O)(Nc1ccc(C(O)(C(F)(F)F)C(F)(F)F)cc1)c1cccs1
inactive: Potency (CAOV3) | Potency (CASKI) | Potency (Es-2) | Potency (HeLa) | Potency (Hek293T) | Potency (JEG-3) | Potency (OV90) | Potency (PA-1) | Potency (SKOV3) | Potency (Tov-21-G) | Potency (Tov112D)

C/C=C(\C)C(=O)OC[C@H]1O[C@H](O[C@H]2O[C@H](CO)[C@@H](OC(=O)/C(C)=C/C)[C@H](O)[C@H]2O[C@@H]2O[C@H](CO)[C@@H](O)[C@H](O)[C@H]2O)[C@H](O[C@@H]2O[C@H](CO)[C@@H](O)[C@H](O)[C@H]2O)[C@@H](O)[C@@H]1O
inactive: activity change, negative = cytotoxicity (CAOV3) 17% [at 11.6 µM] | activity change, negative = cytotoxicity (CASKI) 6.41% [at 11.6 µM] | activity change, negative = cytotoxicity (Es-2) 10.5% [at 11.6 µM] | activity change, negative = cytotoxicity (HeLa) 13.4% [at 11.6 µM] | activity change, negative = cytotoxicity (Hek293T) 8.94% [at 11.6 µM] | activity change, negative = cytotoxicity (JEG-3) 2.7% [at 11.6 µM] | activity change, negative = cytotoxicity (OV90) 8.14% [at 11.6 µM] | activity change, negative = cytotoxicity (PA-1) 33.8% [at 11.6 µM] | activity change, negative = cytotoxicity (SKOV3) 3.25% [at 11.6 µM] | activity change, negative = cytotoxicity (Tov-21-G) 22.3% [at 11.6 µM] | activity change, negative = cytotoxicity (Tov112D) 9.9% [at 11.6 µM]

Cn1c(=O)cc(N2CCCC(N)C2)n(Cc2ccccc2C#N)c1=O (stereo unspecified)
inactive: Potency (CAOV3) | Potency (CASKI) | Potency (Es-2) | Potency (HeLa) | Potency (Hek293T) | Potency (JEG-3) | Potency (OV90) | Potency (PA-1) | Potency (SKOV3) | Potency (Tov112D)

C=CC(C)(O)CC/C=C(/C)C(=O)OC1C(OC2OCC(OC3OC(CO)C(O)C(O)C3O)C(OC3OCC(O)C(OC4OC(C)C(O)C(O)C4O)C3O)C2O)COC(OC(=O)C23CCC(C)(C)CC2C2=CCC4C5(C)CCC(OC6OC(CO)C(OC7OC(CO)C(O)C(OC8OCC(O)C(O)C8O)C7O)C(O)C6O)C(C)(C)C5CCC4(C)C2(C)CC3O)C1O (stereo unspecified)
inactive: activity change, negative = cytotoxicity (CAOV3) 6.96% [at 6.55 µM] | activity change, negative = cytotoxicity (CASKI) 8.91% [at 6.55 µM] | activity change, negative = cytotoxicity (Es-2) -0.338% [at 6.55 µM] | activity change, negative = cytotoxicity (HeLa) 1.37% [at 6.55 µM] | activity change, negative = cytotoxicity (Hek293T) -23.4% [at 6.55 µM] | activity change, negative = cytotoxicity (JEG-3) -0.642% [at 6.55 µM] | activity change, negative = cytotoxicity (OV90) -1.5% [at 6.55 µM] | activity change, negative = cytotoxicity (PA-1) 6.35% [at 6.55 µM] | activity change, negative = cytotoxicity (SKOV3) 24.3% [at 6.55 µM] | activity change, negative = cytotoxicity (Tov-21-G) 1.46% [at 6.55 µM] | activity change, negative = cytotoxicity (Tov112D) 0.487% [at 6.55 µM]

O=C(c1ccc(NS(=O)(=O)c2cccc3cccnc23)cc1)N1CCN(CC2CC2)CC1
inactive: Potency (CAOV3) | Potency (CASKI) | Potency (Es-2) | Potency (HeLa) | Potency (Hek293T) | Potency (JEG-3) | Potency (OV90) | Potency (PA-1) | Potency (Tov-21-G) | Potency (Tov112D)
